In PubChem BioAssay AID1159580 (chemical genetic matrix, 2015):
Out of some 5,500 compounds screened, about 2,000 (36%) were called active. Roughly 18% stayed inconclusive and do not appear here. No stated cut-off is given here; in the data, active means normalized growth mostly below about 0.91 (no sharp cut-off); inconclusive means no clear call, values can overlap the other calls; inactive means mostly above about 0.92. Some of the results follow.

Assay: chemical genetic growth profiling, strain panel (AID 1159580);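 further: tested at 20 µM; growth read once vehicle control cultures reached saturation at 30 °C; 1 = growth at the plate median or of vehicle wells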
Conditions: growth OD

Measured: normalized growth

CN[C@@H]1[C@H](O)[C@H](NC)[C@H]2O[C@@]3(O)C(=O)C[C@@H](C)O[C@H]3O[C@@H]2[C@H]1O
inactive: S. cerevisiae deletion strains, locus YJR075W, strain HOC1, stronger effect = lower value 1.01 | S. cerevisiae deletion strains, locus YKL009W, strain mrt4, stronger effect = lower value 1.02 | S. cerevisiae deletion strains, locus YKL068W, stronger effect = lower value 1.01 | S. cerevisiae deletion strains, locus YKL085W, strain MDH1 (second series), stronger effect = lower value 1.01 | S. cerevisiae deletion strains, locus YKL085W, strain MDH1, stronger effect = lower value 1.01 | S. cerevisiae deletion strains, locus YKL160W, strain elf1, stronger effect = lower value 1.01 | S. cerevisiae deletion strains, locus YKL190W, strain CNB1, stronger effect = lower value 1 | S. cerevisiae deletion strains, locus YKR001C, strain vps1, stronger effect = lower value 1.02 | S. cerevisiae deletion strains, locus YKR026C, strain gcn3, stronger effect = lower value 1.01 | S. cerevisiae deletion strains, locus YKR091W, strain srl3, stronger effect = lower value 1 | S. cerevisiae deletion strains, locus YLL001W, strain dnm1, stronger effect = lower value 1.02 | S. cerevisiae deletion strains, locus YLL026W, stronger effect = lower value 1 | S. cerevisiae deletion strains, locus YLL041C, strain sdh2, stronger effect = lower value 0.999 | S. cerevisiae deletion strains, locus YLR027C, strain aat2, stronger effect = lower value 1.01 | S. cerevisiae deletion strains, locus YLR039C, strain RIC1, stronger effect = lower value 1.05 | S. cerevisiae deletion strains, locus YLR058C, strain SHM2, stronger effect = lower value 1.01 | S. cerevisiae deletion strains, locus YLR102C, strain apc9, stronger effect = lower value 1.02 | S. cerevisiae deletion strains, locus YLR113W, strain HOG1, stronger effect = lower value 0.967 | S. cerevisiae deletion strains, locus YLR221C, strain rsa3, stronger effect = lower value 0.981 | S. cerevisiae deletion strains, locus YLR258W, strain gsy2, stronger effect = lower value 0.999 | S. cerevisiae deletion strains, locus YLR262C, strain YPT6 (second series), stronger effect = lower value 1.05 | S. cerevisiae deletion strains, locus YLR262C, strain YPT6, stronger effect = lower value 1.06 | S. cerevisiae deletion strains, locus YLR268W, strain sec22, stronger effect = lower value 1.04 | S. cerevisiae deletion strains, locus YLR320W, strain mms22, stronger effect = lower value 0.974 | S. cerevisiae deletion strains, locus YLR330W, strain CHS5, stronger effect = lower value 1.01 | S. cerevisiae deletion strains, locus YLR342W, strain FKS1 (second series), stronger effect = lower value 1 | S. cerevisiae deletion strains, locus YLR342W, strain FKS1, stronger effect = lower value 1.02 | S. cerevisiae deletion strains, locus YLR357W, strain rsc2, stronger effect = lower value 1 | S. cerevisiae deletion strains, locus YLR370C, strain arc18, stronger effect = lower value 0.995 | S. cerevisiae deletion strains, locus YLR371W, strain rom2, stronger effect = lower value 1.02 | S. cerevisiae deletion strains, locus YLR384C, strain iki3, stronger effect = lower value 1.01 | S. cerevisiae deletion strains, locus YLR418C, strain cdc73, stronger effect = lower value 1.03 | S. cerevisiae deletion strains, locus YML016C, strain PPZ1, stronger effect = lower value 1.01 | S. cerevisiae deletion strains, locus YML032C, strain rad52, stronger effect = lower value 1.04 | S. cerevisiae deletion strains, locus YML120C, strain ndi1, stronger effect = lower value 1 | S. cerevisiae deletion strains, locus YML124C, strain tub3, stronger effect = lower value 1.02 | S. cerevisiae deletion strains, locus YMR058W, strain fet3, stronger effect = lower value 1.01 | S. cerevisiae deletion strains, locus YMR078C, strain ctf18, stronger effect = lower value 1.02 | S. cerevisiae deletion strains, locus YMR125W, strain sto1, stronger effect = lower value 0.99 | S. cerevisiae deletion strains, locus YMR129W, stronger effect = lower value 0.999 | S. cerevisiae deletion strains, locus YMR205C, strain PFK2, stronger effect = lower value 1 | S. cerevisiae deletion strains, locus YMR223W, strain ubp8, stronger effect = lower value 1.01 | S. cerevisiae deletion strains, locus YMR231W, strain pep5, stronger effect = lower value 1 | S. cerevisiae deletion strains, locus YMR263W, strain SAP30, stronger effect = lower value 1.01 | S. cerevisiae deletion strains, locus YMR307W, strain GAS1, stronger effect = lower value 1.03 | S. cerevisiae deletion strains, locus YNL067W, strain RPL9B, stronger effect = lower value 1.02 | S. cerevisiae deletion strains, locus YNL071W, strain lat1, stronger effect = lower value 0.996 | S. cerevisiae deletion strains, locus YNL128W, strain TEP1, stronger effect = lower value 1.02 | S. cerevisiae deletion strains, locus YNL153C, strain GIM3, stronger effect = lower value 1 | S. cerevisiae deletion strains, locus YNL183C, strain NPR1, stronger effect = lower value 0.94 | S. cerevisiae deletion strains, locus YNL209W, strain ssb2, stronger effect = lower value 0.999 | S. cerevisiae deletion strains, locus YNL233W, strain BNI4, stronger effect = lower value 1.02 | S. cerevisiae deletion strains, locus YNL248C, strain rpa49, stronger effect = lower value 0.954 | S. cerevisiae deletion strains, locus YNL250W, strain rad50, stronger effect = lower value 1.02 | S. cerevisiae deletion strains, locus YNL271C, strain bni1, stronger effect = lower value 1.01 | S. cerevisiae deletion strains, locus YNL298W, strain CLA4, stronger effect = lower value 1.03 | S. cerevisiae deletion strains, locus YNL307C, strain MCK1, stronger effect = lower value 1.03 | S. cerevisiae deletion strains, locus YNL322C, strain KRE1 (second series), stronger effect = lower value 1 | S. cerevisiae deletion strains, locus YNL322C, strain KRE1, stronger effect = lower value 1.01 | S. cerevisiae deletion strains, locus YNR049C, strain mso1, stronger effect = lower value 1.01 | S. cerevisiae deletion strains, locus YNR052C, strain pop2, stronger effect = lower value 1.02 | S. cerevisiae deletion strains, locus YOL006C, strain TOP1, stronger effect = lower value 1.08 | S. cerevisiae deletion strains, locus YOL012C, strain htz1 0.978 | S. cerevisiae deletion strains, locus YOL147C, strain pex11, stronger effect = lower value 1.02 | S. cerevisiae deletion strains, locus YOR001W, strain rrp6, stronger effect = lower value 1.02 | S. cerevisiae deletion strains, locus YOR061W, strain CKA2, stronger effect = lower value 1.02 | S. cerevisiae deletion strains, locus YOR069W, strain VPS5, stronger effect = lower value 1.01 | S. cerevisiae deletion strains, locus YOR070C, strain gyp1, stronger effect = lower value 1 | S. cerevisiae deletion strains, locus YOR080W, strain dia2, stronger effect = lower value 1.01 | S. cerevisiae deletion strains, locus YOR083W, strain WHI5, stronger effect = lower value 0.982 | S. cerevisiae deletion strains, locus YOR106W, strain vam3, stronger effect = lower value 1.02 | S. cerevisiae deletion strains, locus YOR136W, strain idh2, stronger effect = lower value 1.02 | S. cerevisiae deletion strains, locus YOR144C, strain elg1, stronger effect = lower value 1.02 | S. cerevisiae deletion strains, locus YOR184W, strain ser1, stronger effect = lower value 1.03 | S. cerevisiae deletion strains, locus YOR231W, strain MKK1, stronger effect = lower value 0.953 | S. cerevisiae deletion strains, locus YOR265W, strain rbl2, stronger effect = lower value 1.01 | S. cerevisiae deletion strains, locus YOR270C, strain vph1, stronger effect = lower value 1.01 | S. cerevisiae deletion strains, locus YOR290C, strain snf2, stronger effect = lower value 0.978 | S. cerevisiae deletion strains, locus YOR316C, strain cot1, stronger effect = lower value 1.01 | S. cerevisiae deletion strains, locus YPL051W, strain arl3, stronger effect = lower value 1.01 | S. cerevisiae deletion strains, locus YPL055C, strain LGE1, stronger effect = lower value 1.02 | S. cerevisiae deletion strains, locus YPL078C, strain atp4, stronger effect = lower value 1.02 | S. cerevisiae deletion strains, locus YPL106C, strain sse1, stronger effect = lower value 0.991 | S. cerevisiae deletion strains, locus YPL240C, strain hsp82, stronger effect = lower value 0.995 | S. cerevisiae deletion strains, locus YPL241C, strain CIN2, stronger effect = lower value 1.01 | S. cerevisiae deletion strains, locus YPL256C, strain CLN2, stronger effect = lower value 0.962 | S. cerevisiae deletion strains, locus YPR119W, strain clb2, stronger effect = lower value 1.02 | S. cerevisiae deletion strains, locus YPR141C, strain kar3, stronger effect = lower value 1.02 | S. cerevisiae deletion strains, locus YPR163C, strain tif3, stronger effect = lower value 1.02 | S. cerevisiae deletion strains, locus YPR167C, strain met16, stronger effect = lower value 1.03 | S. cerevisiae deletion strains, strain wtn01, stronger effect = lower value 1.03 | S. cerevisiae strains, strain wild type, stronger effect = lower value 1.01
